Several values for one entry are separate records, joined by “and”; a condition that tells them apart may be missing. Identical values can stand only once. Inconclusive results are not listed. Where a call stands in place of a potency, no number is given. Activity calls are given as the source filed them. Calls follow the shape of the dose curve; as a rule, active = well fitted inhibition curve with a large enough effect in the repeat runs; inconclusive = weak or mixed curves, or effect the other way; inactive = no such curve, though single readings can be large or run the other way.
Potency is read from the fitted curve at half-maximal effect.

This experiment has as its target Nuclear receptor ROR-gamma (Homo sapiens) (UniProt P51449). The experiment can be described thus: qHTS assay to identify small molecule antagonists of the retinoid-related orphan receptor gamma (ROR-gamma) signaling pathway (AID 1159521; also: nearly all actives have a fitted effect of over 50% in size). The settings on record: Tet-on RORgamma CHO cells, RORE-luciferase, 16 h; series mostly up to 92.4 µM. A digest of the protocol:
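RORγ antagonism is scored from reduced reporter luminescence in Tet-on CHO cells. Induction used 1 uM final doxycycline hyclate for 16 h at 37 C, following a 2 h compound exposure.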
On the technique in general: In qHTS, concentration-response curves come from the screen itself.
Consider `O=C1CC(=O)NC(=O)N1`, for which the Potency entry was “inactive”.
`CC(C)[N+](C)(CCC(C(N)=O)(c1ccccc1)c1ccccc1)C(C)C`: the Potency entry is “inactive”.
Take `S=C=S`: the Potency entry was “inactive”.
For `Cn1c(CCCC(=O)O)nc2cc(N(CCCl)CCCl)ccc21`, the Potency result was “inactive”.
As to `CCSC(=O)Cl`, the Potency result was “inactive”.
Turning to `CC(C)(C)c1cc(O)ccc1O`, the Potency is 13.7 µM (active) and 24.3 µM (active).
Take `CCC(C)(C#N)N=NC(C)(C#N)CC` (stereo not given): the Potency result is “inactive”.
On to `O=C(Cl)C(Cl)Cl`, for which the Potency result was “inactive”.
For `COP(=O)(OC)O/C(C)=C/C(=O)N(C)C` the value was “inactive”; for `CON(C)C(=O)Nc1ccc(Br)c(Cl)c1`, “inactive”; for `COc1ccc(C=O)cc1O`, “inactive”.
For the compound `CCOC(=O)C(Cl)Cc1cc(-n2nc(C)n(C(F)F)c2=O)c(F)cc1Cl` (stereo not given), the Potency result is “inactive”.
As for `CCN[C@@H](C)Cc1ccccc1`, the entry is “inactive”.
As to `O=C(Cl)C(Cl)(Cl)Cl`, the Potency result was “inactive”.
Take `CCN(CCO)CCn1c(Cc2ccccc2)nc2c1c(=O)n(C)c(=O)n2C`: the Potency result is “inactive”.
Take `CCOC(=O)C(SP(=S)(OC)OC)c1ccccc1` (stereo not given): the Potency result is “inactive”.
For the compound `CCOC(=O)NC(C)(C)Cc1ccc(Cl)cc1`, the Potency entry was “inactive”.
As for `C=CCc1cc(OC)c2c(c1)OCO2`, the Potency result was “inactive”.
For `CN1COCN(Cc2cnc(Cl)s2)/C1=N\[N+](=O)[O-]` the value was “inactive”.
Turning to `NC(=O)CS(=O)C(c1ccccc1)c1ccccc1` (stereo not given), the Potency entry is “inactive”.
Regarding `CCCCCCCCSC(=O)Oc1cc(Cl)nnc1-c1ccccc1`, the Potency entry is “inactive”.
As for `C1CN2CCC1CC2`, the Potency entry was “inactive”.
With `ClC1=C(Cl)C2(Cl)C(CBr)CC1(Cl)C2(Cl)Cl` (stereo not given), the Potency entry was “inactive”.
For the compound `CCC1(c2ccccc2)C(=O)N(COC)C(=O)N(COC)C1=O`, the Potency entry is “inactive”.
In the case of `NNC(N)=O`, the Potency result was “inactive”.

The values are drawn from PubChem BioAssay (Tox21).
